Measurements as given in PubChem BioAssay (NCI).
Compounds without any hit were thinned out: in the full panel of roughly 83,000, 20% have a hit.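 The endpoint reported here, percent growth, reads 100 for growth as untreated, 0 for no net growth and -100 for all cells dead.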 Calls of active or inactive are those of the source. The calls were made as follows: active = growth percent below 10; inactive = the rest.

The compounds below were run on U251 CNS (assay: NCI-60 one-dose screen, 48 h (100 = growth as untreated, 0 = no growth, -100 = all killed)). Settings: 10 µM unless noted.

| SMILES | growth |
| --- | --- |
| CCC1(CC)NC(=O)c2c(c3ccc(Cl)c(Cl)c3n2C)C1C#N (stereo not drawn) | 96.1% (inactive) |
| O=C(Nc1ccc(F)cc1)c1c(NC(=O)C(F)(F)F)sc2c1CCCCC2 | 6.02% (active) |
| O=C(NCCN1CCOCC1)OCc1nc2nc(Cl)nc(N3CCOCC3)c2[nH]1 | 19.7% (inactive) |
| COc1ccc(C(=O)c2cc3c(N)c(C(=O)Nc4cccc(Cl)c4C)sc3nc2C)cc1 | 14.4% (inactive) |
| COc1ccccc1/C=C1\Oc2cc(OCCCN3CCCC3)ccc2C1=O | 76.5% (inactive) |
| CCc1nc(C)cn1C(=O)OCc1nc2nc(Cl)nc(N3CCOCC3)c2[nH]1 | -55.3% (active) |
| COc1ccc(Cl)cc1NC(=O)c1c(NC(=O)C(F)(F)C(F)(F)F)sc2c1CCCCC2 | 7.27% (active) |
| COc1ccccc1/C=C1\COc2ccc(-c3ccccc3)cc2C1=O | 17.3% (inactive) |
| O=C(O)CCCCCCCCCCCCCCC(=O)O | 93.7% (inactive) |
| NC(=O)C1(N2CCCCC2)CCN(CCCC(=O)c2ccc(F)cc2)CC1 | 23.2% (inactive) |
| CCCCCCCCCCCCCCCC(=O)OC[C@@]1(O)C[C@@]23CC[C@@H]4C(C)(C)[C@H](O)CC[C@@]4(C)[C@@H]2CC[C@H]1C3 | 107% (inactive) |
| CCOC(=O)c1ccc(Nc2ccnc(SCC(=O)c3ccc(C#N)cc3)n2)cc1 | 84.8% (inactive) |
| O=S(=O)(c1cccc(NC2=Nc3cccc4cccc2c34)c1)N1CCCC1 | 65.7% (inactive) |
| CCN(CC)CCOC(COc1cc(C)cc(C)c1)COc1cc(C)cc(C)c1 | 32.5% (inactive) |
| COc1ccc(Nn2c(SCC(=O)Nc3nc(-c4ccc(Cl)cc4)cs3)nc(C)c2C)cc1 | 43.5% (inactive) |

The compounds below were run on PC-3 prostate in the same assay as above. Settings: 10 µM unless noted.

| SMILES | growth |
| --- | --- |
| O=C1/C(=C/c2ccc(O)cc2)COc2ccc(-c3ccccc3)cc21 | 60% (inactive) |
| CC(=O)N1N=C(c2cccc(Nc3ccncc3)c2)CC1c1ccc2c(c1)OCO2 (stereo not drawn) | 79% (inactive) |
| Clc1nc(Cl)c2ncn(CCOCCn3cnc4c(Cl)nc(Cl)nc43)c2n1 | -93.4% (active) |
| COc1ccc(/C=C2\COc3ccc(-c4ccccc4)cc3C2=O)cc1O | 27.8% (inactive) |
| Cc1c2c(cc[n+]1Cc1ccccc1)c1ccc(OCC3CCCCC3)cc1n2CC1CCCCC1 | -75.8% (active) |
| CC[N+](CC)(CCCC(C)[N+]1(Cc2ccccc2)C(C)=CC=C1C)Cc1ccccc1 (stereo not drawn) | 73.3% (inactive) |
| CN1C(=O)N(C)[C@H]2NC(NN)=N[C@H]21 | 96.3% (inactive) |
| O=C(Nc1cccc(Cl)c1)Oc1c(Br)c(Br)c(Br)c(Br)c1Br | 59.5% (inactive) |
| NC(=O)c1ncn(C2OC(CO)C(O)C2O)n1 (stereo not drawn) | 85.2% (inactive) |
| COc1cc(/C=C/C(=O)c2c(C)oc3nc[nH]c(=O)c23)ccc1O | 103% (inactive) |
| COc1cc(NCCCN(CC(C)C)CC(C)C)c2ncccc2c1 | 70.4% (inactive) |
| O=[N+]([O-])c1cccc(-c2nc(-c3ccc(Cl)cc3Cl)cn2-c2ccccc2)c1 | -47.7% (active) |
| O=C(N/N=C/c1ccc(F)cc1)c1ccccc1Nc1cccc(C(F)(F)F)c1 | 96.2% (inactive) |
| COc1ccc(Cn2nc(-c3cc(OC)c(OC)c(OC)c3)c3c2CCc2cnoc2-3)cc1OC | 65% (inactive) |
| Fc1ccc(C2CC(c3cccc(Nc4ccncc4)c3)=NN2c2ccccc2)cc1 (stereo not drawn) | 40.6% (inactive) |
| CCn1cc(C2NC(=O)c3ccccc3N2)c2cccc(C)c21 (stereo not drawn) | 22% (inactive) |
| Cc1nc2sc(C(=O)Nc3ccccc3)c(N)c2cc1C(=O)c1ccc(C(F)(F)F)cc1 | 102% (inactive) |
| CC(=O)c1c(C)[nH]c(-c2nc3ccc(N4CCN(C)CC4)cc3[nH]2)c1-c1ccccc1 | 32% (inactive) |
| CCC1(CC)NC(=O)c2c(c3ccc(Cl)c(Cl)c3n2C)C1C#N (stereo not drawn) | 90.5% (inactive) |

| SMILES | growth |
| --- | --- |
| O=C(Nc1ccc(F)cc1)c1c(NC(=O)C(F)(F)F)sc2c1CCCCC2 | 3.29% (active) |
| O=C(NCCN1CCOCC1)OCc1nc2nc(Cl)nc(N3CCOCC3)c2[nH]1 | 24% (inactive) |
| CC(C)[N+](C)(CCOC(COc1ccccc1)COc1ccccc1)C(C)C | 73.2% (inactive) |
| COc1ccc(C(=O)c2cc3c(N)c(C(=O)Nc4cccc(Cl)c4C)sc3nc2C)cc1 | 21.7% (inactive) |
| COc1ccccc1/C=C1\Oc2cc(OCCCN3CCCC3)ccc2C1=O | 85.8% (inactive) |
| CCc1nc(C)cn1C(=O)OCc1nc2nc(Cl)nc(N3CCOCC3)c2[nH]1 | -63.5% (active) |
| CN1CCN(c2cc(F)c(NC3=C(Cl)C(=O)c4ncccc4C3=O)c(F)c2)CC1 | 11.8% (inactive) |
| COc1ccc(Cl)cc1NC(=O)c1c(NC(=O)C(F)(F)C(F)(F)F)sc2c1CCCCC2 | 5.18% (active) |
| COc1ccccc1/C=C1\COc2ccc(-c3ccccc3)cc2C1=O | 27.2% (inactive) |
| O=C(O)CCCCCCCCCCCCCCC(=O)O | 92.6% (inactive) |
| NC(=O)C1(N2CCCCC2)CCN(CCCC(=O)c2ccc(F)cc2)CC1 | 30.2% (inactive) |
| CCN1C(=O)/C(=c2\sc3n(c2=O)NC2C(N=3)N(CC)C(=O)N2CC)c2ccccc21 (stereo not drawn) | 29.6% (inactive) |
| CCCCCCCCCCCCCCCC(=O)OC[C@@]1(O)C[C@@]23CC[C@@H]4C(C)(C)[C@H](O)CC[C@@]4(C)[C@@H]2CC[C@H]1C3 | 100% (inactive) |
| CCOC(=O)c1ccc(Nc2ccnc(SCC(=O)c3ccc(C#N)cc3)n2)cc1 | 39.6% (inactive) |
| O=S(=O)(c1cccc(NC2=Nc3cccc4cccc2c34)c1)N1CCCC1 | 52.4% (inactive) |
| COc1ccccc1N1CCN(C(=O)c2ccc3nc(NC(=O)c4ccc(NCCc5ccccc5)c([N+](=O)[O-])c4)sc3c2)CC1 | 77.9% (inactive) |
| CCN(CC)CCOC(COc1cc(C)cc(C)c1)COc1cc(C)cc(C)c1 | 33.6% (inactive) |
| COc1ccc(Nn2c(SCC(=O)Nc3nc(-c4ccc(Cl)cc4)cs3)nc(C)c2C)cc1 | 35.7% (inactive) |
| CC1=CC2(C)/C=C(C)/C=C\CC(O)/C=C3/C=CC(=C4C(=O)OC2(CC1C)C4=O)OC3 (stereo not drawn) | -8.09% (active) |
